Seven compounds from PubChem BioAssay can be followed below.

Experiment [1] in a line: liver-stage malaria parasite growth inhibition, primary screen, cell-based, HepG2, luciferase luminescence, HepG2 viability (AID 624349; in the data active means parasite load remaining mostly below about 12%, no sharp cut-off; inactive means mostly above about 10%;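 further: 100% = mean of DMSO negative control wells on the same plate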). The settings on record: P. berghei liver stage in HepG2, luciferase luminescence, concentration not given here; parasite load remaining: stronger effect = lower value; viability: measured here: HepG2 viability without parasites.
A short description of experiment [2]: stimulators of nuclear beta-catenin in C2C12, primary screen, imaging, WNT3A-conditioned medium, mouse C2C12, NPC library (AID 1117326). The settings on record: stronger effect = higher value.
Experiment [3] is described as follows: growth inhibition of GSK3B-pretreated HCT116 cells – cell-based, CellTiter-Glo, 0.2 to 20 µM (AID 1117336;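 active means compounds lowering colon cancer cell viability after pretreatment blocking the GSK3B kinase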). The following applies: HCT116 viability after GSK3B inhibitor, at 20 µM, stronger effect = higher value.
A short description of experiment [4]: inhibition of endothelial tube formation, primary screen, imaging, VEGF stimulated, CD31 staining, tube area, NPC library (AID 1117340;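 active means compound that reduces growth-factor-driven endothelial tube area in a mixed cell culture, no cutoff stated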). The following applies: VEGF-stimulated ADSC/ECFC co-culture, at 10 µM, stronger effect = higher value.
Experiment [5] is described as follows: HCT116 colon cancer cell growth inhibition, primary screen, CellTiter-Glo luminescence, NPC library (AID 1117342;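 active means compounds that lower survival of HCT116 colon cancer cells in the luminescence readout, no numeric limit stated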). The settings on record: at 20 µM (top of the series).
Experiment [6] can be described thus: CellTiter-Glo luminescent readout of SW480 viability loss, NPC library primary (AID 1117343;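 active means compounds that lower viability of the colon cancer cells in the luminescence readout, with no numeric limit stated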). The settings on record: CellTiter-Glo luminescence; at 20 µM (top of the series) unless noted.
Experiment [7] is described as follows: decreased DLD-1 cellular survival, CellTiter-Glo luminescent readout, NPC compound collection, primary HTS (AID 1117346;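 active means compounds that lower survival of DLD-1 colon cancer cells in the luminescence readout, no cutoff given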). The settings on record: DLD-1 viability, CellTiter-Glo luminescence; at 20 µM (top of the series).
The target of experiment [8] is 6-phosphogluconate dehydrogenase, decarboxylating (Homo sapiens) (UniProt P52209). The experiment can be described thus: 6PGD enzyme inhibitors, primary screen, biochemical, human, recombinant enzyme, NADPH absorbance (AID 1159550;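 active means at least 20% inhibition of 6-phosphogluconate dehydrogenase activity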). The following applies: recombinant 6PGD, NADPH absorbance 341 nm; at 10 µM; stronger effect = higher value.
Sequence of 6-phosphogluconate dehydrogenase, decarboxylating (Homo sapiens) (P52209 whole entry, looked up): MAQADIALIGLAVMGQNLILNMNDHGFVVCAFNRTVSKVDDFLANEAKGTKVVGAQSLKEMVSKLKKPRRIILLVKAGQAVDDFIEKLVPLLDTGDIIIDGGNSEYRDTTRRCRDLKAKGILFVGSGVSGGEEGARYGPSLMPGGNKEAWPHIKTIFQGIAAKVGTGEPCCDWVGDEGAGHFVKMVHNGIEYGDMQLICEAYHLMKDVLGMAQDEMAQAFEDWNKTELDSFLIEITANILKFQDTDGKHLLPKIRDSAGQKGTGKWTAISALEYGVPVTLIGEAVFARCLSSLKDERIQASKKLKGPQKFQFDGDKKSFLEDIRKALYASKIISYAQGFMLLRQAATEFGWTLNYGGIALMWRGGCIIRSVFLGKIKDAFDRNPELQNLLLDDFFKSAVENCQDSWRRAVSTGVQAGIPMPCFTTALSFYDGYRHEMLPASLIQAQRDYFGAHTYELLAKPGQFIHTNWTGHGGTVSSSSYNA
Experiment [9] is described as follows: differential killing of epithelial or mesenchymal cells, primary screen, imaging, PC-3E GFP, TEM4-18 mCherry, co-culture (AID 1345086;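 active means compounds killing one labelled cell type while sparing the other, by normalised counts and ratio limits, not self-fluorescent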;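 on all read-outs here: cells exposed to compound for 72 h before imaging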;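 on red/green cell ratio (normalised): normalised mesenchymal count divided by normalised epithelial count so high means epithelial killing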). The settings on record: imaging cell counts, at 1 µM; for red/green cell ratio (normalised): actives lie on both sides, counts scaled to control wells, 1 = unselective.
Experiment [10] is described as follows: sensitizers of A549 cells to miR-34 induction, primary screen, imaging, A549 dox-inducible miR-34, nuclei and caspase counts (AID 1347080;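 active means compounds whose cell count with miR-34 switched on is under 0.7 times the count with it off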). The following applies: A549 miR-34 inducible, Hoechst nuclei count, 48 h.
A short description of experiment [11]: stimulators of insulin release from INS-1E, primary screen, cell-based, 5 mM glucose, NPC library (AID 1117329;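 active means compound raises insulin release from rat beta cells at 5 mM glucose, no numeric limit stated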). The settings on record: rat INS-1E insulin secretion, at 10 µM, stronger effect = higher value.
Experiment [12] can be described thus: glucagon-like peptide 1 release enhancers, primary assay, NCI-H716 cell line, NPC library (AID 1117341;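 active means compound raises GLP1 secretion from the human gut endocrine cells, with no numeric limit stated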). The settings on record: NCI-H716 cells, at 10 µM, stronger effect = higher value.
Experiment [13] concerns the target NAD(+) hydrolase SARM1 (Homo sapiens) (UniProt Q6SZW1). Kind of experiment: SARM1 TIR NADase inhibitors, cell lysate, NAD-Glo luminescence (AID 1508614;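 active means compound whose remaining NAD level is above about 45 nM, limit read from the data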). The settings on record: SAM-TIR HEK293T lysate NADase, at 1 µM, stronger effect = higher value.
Experiment [14] can be described thus: viability rescue of complex I mutant cybrids, primary screen, cell-based, galactose medium, ATP luminescence (AID 1645843;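 active means z-score of at least 1.8 in each of two replicates, scored against plate mean and spread of sample wells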;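 further: positive z means more ATP and so rescue of galactose-driven cybrid death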). The following applies: complex I mutant cybrid cells, 72 h, stronger effect = higher value.
Experiment [15] can be described thus: survival rescue of mitochondrial mutant cells in low glucose, primary screen, MELAS cybrids, Rieske KO mouse fibroblasts, CellTiter-Glo (AID 1508586;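 active means mean z-score across replicates of 1.96 or higher in either the MELAS or the Rieske mutant cell line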;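 further: z relative to plate mean and SD of compound and empty wells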).
The mark [16] stands for this setting: measured here: epithelial PC-3E GFP cell survival.
[17] abbreviates: measured here: mesenchymal TEM4-18 mCherry cell survival.
The mark [18] stands for this setting: stronger effect = lower value, cell number ratio, induced over uninduced.
Where [19] appears, read: measured here: relative caspase fold change +Dox/-Dox.
Where [20] appears, read: measured here: total cells with miR-34 induction, stronger effect = lower value.
Setting [21] is: measured here: total cells without miR-34 induction.

Structures are written as SMILES. Several values for one entry are separate records, joined by “and”; a condition that tells them apart may be missing. Equal values may be shown once. Activity calls are given as the source filed them. Unless noted, no stated cut-off is given here; in the data, active means nuclear beta-catenin stimulation mostly above about 4.2% (no sharp cut-off); inactive means mostly below about 10%.

Sequence of NAD(+) hydrolase SARM1 (Homo sapiens) (Q6SZW1 whole entry, looked up): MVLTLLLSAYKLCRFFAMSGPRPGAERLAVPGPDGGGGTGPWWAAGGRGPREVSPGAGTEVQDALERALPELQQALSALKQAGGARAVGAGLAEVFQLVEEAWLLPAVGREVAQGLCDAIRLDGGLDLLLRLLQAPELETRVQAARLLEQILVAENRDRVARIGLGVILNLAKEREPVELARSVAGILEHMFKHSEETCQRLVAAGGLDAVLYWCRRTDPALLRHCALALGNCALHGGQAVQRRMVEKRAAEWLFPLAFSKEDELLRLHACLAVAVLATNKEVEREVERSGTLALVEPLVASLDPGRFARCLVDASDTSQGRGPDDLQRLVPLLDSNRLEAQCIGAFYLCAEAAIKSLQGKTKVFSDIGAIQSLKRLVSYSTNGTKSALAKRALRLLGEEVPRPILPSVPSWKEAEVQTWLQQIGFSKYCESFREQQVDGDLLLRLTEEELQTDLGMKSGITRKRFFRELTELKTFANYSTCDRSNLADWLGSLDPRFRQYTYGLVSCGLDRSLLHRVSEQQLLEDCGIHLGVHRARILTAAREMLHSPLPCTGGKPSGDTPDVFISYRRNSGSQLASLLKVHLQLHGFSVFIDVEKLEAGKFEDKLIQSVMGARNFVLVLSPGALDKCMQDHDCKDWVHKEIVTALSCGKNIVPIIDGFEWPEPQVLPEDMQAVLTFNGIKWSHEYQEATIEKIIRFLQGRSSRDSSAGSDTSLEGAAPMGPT

`Cc1ccc(O)cc1`: the parasite load remaining in experiment [1] was 125% (inactive) and 76.1% (inactive). In addition, the viability in experiment [1] is 68.3% and 96.4%. Moreover, the nuclear beta-catenin stimulation in [2] (at 10 µM) was 0.9% (inactive); in experiment [2] (stimulation, at 2 µM) it was 13.3%. For the same compound, the viability decrease in experiment [3] is 4.4% (inactive). Also, the tube area decrease in experiment [4] was -11.8% (inactive). Moreover, in experiment [5], the inhibition of viability is 13.6% (inactive). The viability decrease (inhibition) is -6.4% (inactive) in experiment [6] and -0.4% (inactive) in experiment [7]. For the same compound, the inhibition in experiment [8] was -1.83% (inactive). Further, the red/green cell ratio (normalised) in experiment [9] was 1.31 (inactive). Also, the normalised cell number in [9] (setting [16]) came to 1.05; in [9] (setting [17]), 1.37. The fold change in experiment [10] (setting [18]) was 0.843 (inactive); in experiment [10] (setting [19]) it was 3.01. The cell count in experiment [10] (setting [20]) is 10700; in [10] (setting [21]) it was 12700.
As to `CCCCCCCCCCCCCCCCCCOP(=O)([O-])OC1CC[N+](C)(C)CC1`, the nuclear beta-catenin stimulation in experiment [2] (at 10 µM) is -0.8% (inactive); in experiment [2] (stimulation, at 2 µM), -1%. In experiment [11], the insulin secretion stimulation was 0.3% (inactive). Besides, the GLP1 secretion stimulation in experiment [12] is 0.4% (inactive).
For the compound `CCCCC(CC)COC(=O)CC(C(=O)OCC(CC)CCCC)S(=O)(=O)O` (stereo unspecified), the nuclear beta-catenin stimulation in [2] (at 10 µM) is 2.7% (inactive); in experiment [2] (stimulation, at 2 µM), -0.9%. The insulin secretion stimulation in experiment [11] was -1.3% (inactive). Also, the GLP1 secretion stimulation in [12] was 84.6% (active). The red/green cell ratio (normalised) in experiment [9] was 0.91 (inactive). The normalised cell number in experiment [9] (setting [16]) was determined as 0.99; in experiment [9] (setting [17]), 0.9. In addition, the figures for the fold change in [10] (setting [18]) and in experiment [10] (setting [19]) were 0.854 (inactive) and 1.07, respectively. For the same compound, the results for the cell count in experiment [10] (setting [20]) and in experiment [10] (setting [21]) were 8120 and 9510, respectively. Further, the remaining NAD in experiment [13] was 10 nM (inactive).
For `CC(COc1ccccc1)NN` (stereo unspecified), the nuclear beta-catenin stimulation in experiment [2] (at 10 µM) is 1.8% (inactive); in experiment [2] (stimulation, at 2 µM), 5.4%. In addition, the viability decrease in experiment [3] was 26.7% (inactive). In addition, the tube area decrease in experiment [4] is 1.6% (inactive). The inhibition of viability in experiment [5] was 8% (inactive). In addition, the values for the viability decrease (inhibition) in experiment [6] and in experiment [7] were 19.2% (inactive) and 7.4% (inactive), respectively.
`CN1CCN(C2Cc3ccccc3Sc3ccc(Cl)cc32)CC1` (stereo unspecified): the nuclear beta-catenin stimulation in experiment [2] (at 10 µM) is 5.2% (inactive); in experiment [2] (stimulation, at 2 µM), -1.6%. In experiment [11], the insulin secretion stimulation was 6.6% (inactive). Besides, in [12], the GLP1 secretion stimulation was 13.2% (inactive). For the same compound, the fold change was 1.08 (inactive) in [10] (setting [18]) and 0.783 in [10] (setting [19]). The cell count is 5640 in [10] (setting [20]) and 5230 in [10] (setting [21]). Further, the z-score in experiment [14] is -1.27 (inactive).
`O=C(NC1CCN(CCc2c[nH]c3ccccc23)CC1)c1ccccc1`: the nuclear beta-catenin stimulation in experiment [2] (at 10 µM) is 1% (inactive); in experiment [2] (stimulation, at 2 µM) it was 2%. Also, in [11], the insulin secretion stimulation was 1.25% (inactive). Further, the GLP1 secretion stimulation in experiment [12] was -4.5% (inactive).
On to `O=C(CCCN1CCC(O)(c2cccc(C(F)(F)F)c2)CC1)c1ccc(F)cc1`, for which the parasite load remaining in experiment [1] was 27% (inactive). For the same compound, the viability in [1] was 66%. In addition, the nuclear beta-catenin stimulation was 14.8% (inactive) in [2] (at 10 µM) and -1.1% in experiment [2] (stimulation, at 2 µM). Besides, the insulin secretion stimulation in experiment [11] was -0.35% (inactive). Moreover, in experiment [12], the GLP1 secretion stimulation was 5.6% (inactive). In addition, the fold change in [10] (setting [18]) is 1.01 (inactive) and 0.873 (inactive); in experiment [10] (setting [19]), 0.77 and 1.63. In addition, the cell count in [10] (setting [20]) was 10300 and 9050; in [10] (setting [21]) it was 10200 and 10400. The z-score in experiment [15] (MELAS cybrid survival, CellTiter-Glo 48 h, stronger effect = higher value) was -0.508 (inactive); in experiment [15] (Rieske KO mouse fibroblast survival, CellTiter-Glo 72 h), -1.07; in experiment [14] it was -1 (inactive) and -0.885 (inactive).
